Calb FLC: C. albicans growth inhibition with fluconazole, primary screen, CaCi-2 strain, Alamar Blue fluorescence; C. albicans CaCi-2 (fluconazole-resistant clinical isolate) + fluconazole, 48 h; growth inhibition, % (concentration not given with the values); actives 0.57% (n = 300,000); AID 1979, 2009;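 active = growth inhibition above about 58% in most replicates, limit read from the data, passing the limit was not always enough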;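 also: all wells also contain fluconazole at 8 µg/ml as a sub-toxic cotreatment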
MPTP block: mitochondrial permeability transition pore inhibitors, primary screen, biochemical, isolated mouse mitochondria, absorbance; inhibition, % at 10 µM; actives 1.4% (n = 360,000); Ca2+ swelling absorbance, 30 min; AID 602449, 2012;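 active = inhibition of 50% or more, scaled per plate between neutral and stimulator controls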
SKKanGAS inh: S. pyogenes SKKanGAS growth inhibitors in kanamycin, primary screen, streptokinase expression inhibitor project, SKKanGAS strain, BacTiter-Glo luminescence; 6 h; inhibition, % at 7.5 µM; actives 1.3% (n = 300,000); AID 1662, 2009;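 active = mean replicate score, as percent of positive control median, at least 50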;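 also: strain carries kanamycin resistance gene driven by streptokinase promoter and grows in 40 µg/ml kanamycin; loss of luminescence reflects streptokinase promoter inhibition or plain growth inhibition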
CSC inhib: cancer stem cell viability inhibitors, primary screen, luminescence; actives 1.1% (n = 300,000); cancer stem cell-like cells viability; inhibition, % at 7.5 µM; in the data active = inhibition above about 75%; tested in HMLE shEcad cells
Beta cell apopt: inhibitors of cytokine-induced beta cell apoptosis, primary screen, luminescence; AID 435005, 2010; actives 0.8% (n = 300,000); INS-1E cytokine-induced death, ATP luminescence, 48 h; percent of positive-control rescue, neutral wells zero; protection from apoptosis, % (test concentration not listed);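 active = Every replicate reaches about 75%, or at least half do and their mean reaches it too, limit read from the data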;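 also: higher means more ATP so stronger rescue from cytokine killing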
Mdm2 MdmX PPI: inhibitors of human Mdm2-MdmX association, primary screen, cell-based, luminescence, split luciferase, SaOS-2, uHTS. inhibition, % at 8 µM. actives 3% (n = 330,000). Protein Mdm4 (Homo sapiens) + E3 ubiquitin-protein ligase Mdm2 (Homo sapiens), …. SaOS-2 split-luciferase Mdm2/MdmX complementation. AID 485346, 2010;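 active = inhibition of at least 50% at 8 µM in the primary screen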
Rh123 counter: fluorescence retest of MPTP screen hits in isolated mitochondria, single concentration; shares compounds with MPTP block; membrane potential, Rhodamine 123 fluorescence; inhibition, % at 10 µM; actives 78% (n = 5,000); in the data active = inhibition above about 22%
MPTP abs DR: mitochondrial permeability transition pore inhibitors, dose response, biochemical, absorbance, uHTS hits; shares compounds with MPTP block; isolated mitochondria swelling; IC50, µM; actives 58% (n = 780); in the data active = IC50 below about 20 µM
MPTP cs DR: fluorescent counter-screen in isolated mitochondria, dose response, counter-screen for MPTP inhibitor project, biochemical, fluorescence, uHTS hits | shares compounds with MPTP block | isolated mitochondria counterscreen, fluorescence read-out | IC50, µM | actives 49% (n = 780) | AID 651564, 2012; in the data active = IC50 below about 80 µM
Numbers stand for hits; n = inactive; u = inconclusive; x = no result shown. Rows were chosen to be rich in hits. Some 5.4% of all compounds tested hit in one or more screens of this group.

SMILES | Calb FLC | MPTP block | SKKanGAS inh | CSC inhib | Beta cell apopt | Mdm2 MdmX PPI | Rh123 counter | others
CCc1ccc(CNC(=O)CCCn2nc(C)n3ccnc3c2=O)cc1 | n | n | n | x | n | n | x
Cc1cccc(CSCCNC(=S)Nc2ccccc2)c1 | n | 82 | n | n | n | n | 79
CC1CCN(S(=O)(=O)c2ccc(C(=O)Nc3nnc(-c4ccccn4)o3)cc2)CC1 | u | n | n | n | n | n | x
O=C(Nc1ccc(Cl)cc1)Nc1ccc(N2CCOCC2)cc1 | n | 69 | n | n | n | n | 57
Cc1nn(C)cc1C(C(=O)NC1CCCCC1)N(Cc1ccc(F)cc1)C(=O)c1cnccn1 (configuration not stated) | n | n | n | n | n | n | x
c1ccc(CNc2nc(NCc3ccccc3)c3sccc3n2)cc1 | x | 91.3 | x | x | x | x | 103.7
COc1cc(OC)cc(C(=O)Nc2nnc(-c3cccnc3)o2)c1 | n | n | n | n | n | n | x
CCc1ccc(-c2cnc3ccccc3n2)cc1NC(=O)CNC(=O)c1ccccc1 | n | n | n | n | n | n | x
O=C(NNC(=S)NC(=O)c1ccccc1[N+](=O)[O-])c1ccc(Cl)cc1Cl | n | n | n | n | n | n | x
CC(NC(=O)COC(=O)c1cc(NS(=O)(=O)c2ccc(Cl)c([N+](=O)[O-])c2)ccc1O)C1CC2CCC1C2 (configuration not stated) | u | 61.3 | n | 108.1 | n | n | 66.1
Cc1ccccc1S(=O)(=O)N(C)C[C@H]1OCc2cn(nn2)CCCC(=O)N([C@@H](C)CO)C[C@@H]1C | x | n | x | x | x | x | x
O=C(c1ccccc1)c1coc2c1C(=O)c1ccccc1C2=O | n | n | n | n | n | n | x
CC(C)c1ccc(CNc2c([N+](=O)[O-])c(=O)oc3ccccc23)cc1 | n | 87 | n | n | n | n | 94
Cc1cccc(S(=O)(=O)C(C#N)c2nc3ccccc3nc2N2CC(C)OC(C)C2)c1 (configuration not stated) | n | 56 | n | n | n | n | 71
CC(CC(=O)NCc1ccc(Cl)cc1)c1ccccc1 (configuration not stated) | n | n | n | n | n | n | x
COc1ccccc1CNc1nc(NCc2ccc(C)cc2C)c2sccc2n1 | x | 66.8 | x | x | x | x | 101.5
COc1ccccc1C(=O)Nc1cc(Cl)ccc1O | n | 67 | n | n | n | n | 36
Cc1cccc(N2CCN(C(=O)c3cc4c(=O)n(C)c5ccccc5c4n3C)CC2)c1C | n | n | n | n | n | n | x
CCNc1ccc(S(=O)(=O)N(C)C)cc1NCC(=O)Nc1ccc(F)c(Cl)c1 | n | 59 | n | n | n | n | 70
Cn1nc(C(C)(C)C)cc1C(=O)NCc1cc(F)cc2c1OCOC2 | n | 92 | n | n | 102 | n | 84
CN(C)c1ccc(N=C/C=C2/N(C)c3ccccc3C2(C)C)cc1 | n | 82 | n | x | x | x | 52
FC(F)Oc1ccc(NC(=S)NC2CCSc3ccccc32)cc1 (configuration not stated) | n | 83.2 | n | n | n | n | 79.0
CC1CCCN(c2nc3ccccc3nc2C(C#N)S(=O)(=O)c2cccs2)C1 (configuration not stated) | n | 93 | n | n | n | n | 67
CCc1ccc(S(=O)(=O)NCCc2csc(-c3ccccc3)n2)s1 | n | 69 | n | n | n | n | 81
O=[N+]([O-])c1cc(-c2cnc3ccccc3n2)ccc1Oc1ccc(Br)cc1 | n | n | n | n | n | n | x
SMILES | Calb FLC | MPTP block | SKKanGAS inh | CSC inhib | Beta cell apopt | Mdm2 MdmX PPI | Rh123 counter | others
CN1/C(=C\C(=O)Nc2ccc(F)cc2)C(C)(C)c2ccccc21 | n | n | n | n | n | n | x
CC(C)(C)n1cnc2cc(NCc3cccs3)ccc21 | n | n | n | n | n | n | x
COc1ccccc1CNc1nc(NCc2cccc(OC)c2OC)c2sccc2n1 | x | 51.4 | x | x | x | x | 94.7
COc1cccc(-n2nnc3c(=O)n(CC(=O)Nc4cc(C)on4)cnc32)c1 | n | n | n | n | n | n | x
Cc1cc(C(=O)CSc2n[nH]c(N)n2)c(C)n1-c1cc(F)ccc1F | n | 59 | n | n | n | n | n | MPTP cs DR=n
COc1ccc(Br)cc1/C=N/NC(=O)c1cccnc1 | n | n | n | n | n | n | x
Oc1cccc(C2c3[nH]c4ccccc4c3CCN2Cc2ccoc2)c1 (configuration not stated) | n | n | n | n | n | n | x
COc1ccc(N2C(=O)CC(c3cc(OC)c(OC)c(OC)c3)CC2=O)cc1 | n | n | n | n | n | n | x
O=C(NCc1ccco1)c1sc(=S)n2c1[nH]c(=O)c1ccccc12 | 93 | 89 | n | n | n | n | 77
CC1(C)C[C@H]2C3=CCC4[C@@]5(C)CC[C@H](O)C(C)(C)C5CC[C@@]4(C)[C@]3(C)[C@@H](O)[C@@H](O)[C@@]2(CO)[C@@H](O)[C@@H]1O (some centres not stated) | x | n | x | n | n | n | x
CCC(=O)Nc1cccc(-c2cnc3ccccc3n2)c1 | n | n | n | n | n | n | x
Cc1nn2c(nc(N3CCCCC3)c3ccccc32)c1C=O | n | n | n | n | n | n | x
C#CC[N+](C)(C)CCCCCCCC | n | n | n | n | n | n | x
O=[N+]([O-])c1ccc2[nH]c(=S)sc2c1 | x | 57.4 | x | x | x | x | 76.9
O=C(Cc1ccccc1)NC(NC(=S)Nc1cc(Cl)ccc1Cl)C(Cl)(Cl)Cl (configuration not stated) | n | 98 | n | n | n | n | 70
CN1CCN(c2ncnc3c2c(-c2ccccc2)cn3-c2ccc(F)cc2)CC1 | n | 80 | n | n | n | n | n | MPTP abs DR=20;MPTP cs DR=n
COc1cccc(-c2ncc3ccccc3c2COC(=O)CCCC(=O)O)c1 | x | n | x | n | n | n | x
Cn1nc(C(C)(C)C)cc1C(=O)NCc1ccc(N2CCCC2=O)cc1 | u | 95 | n | n | 116 | n | 93
COc1ccc(-n2cnc(N)c2C(=O)c2cccc([N+](=O)[O-])c2)cc1 | n | n | n | n | n | n | x
Clc1ccc(OCCOCCN2CCc3ccccc3C2)c(Cl)c1 | n | 100 | n | n | n | n | n | MPTP abs DR=n;MPTP cs DR=31
COc1ccc(CNC(=S)NC2CCCC2)cc1 | n | n | n | n | n | n | x
